Results reported in PubChem BioAssay (NCI).
The panel holds about 83,000 compounds, 20% with a hit somewhere; the sample as a whole holds those more often.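 How to read the values: 0–100, growth inhibition (40 = 60% inhibited); 0, no net growth; -100 to 0, cell death (-40 = 40% of starting cells died; -100 = all dead).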 Unmarked numbers belong to inactive results. Calls of active or inactive are those of the source. The calls were made as follows: active = growth percent below 10; inactive = the rest.

Key:
Experiment in all cases: NCI-60 one-dose screen, 48 h (100 = growth as untreated, 0 = no growth, -100 = all killed)
Conditions in all cases: 10 µM unless noted
T-47D breast = test system: T-47D breast
BT-549 breast = test system: BT-549 breast
MDA-MB-435 melanoma = test system: MDA-MB-435 melanoma
SW-620 colon = test system: SW-620 colon
MCF7 breast = test system: MCF7 breast
HCT-116 colon = test system: HCT-116 colon
HCC-2998 colon = test system: HCC-2998 colon
KM12 colon = test system: KM12 colon

Row | SMILES | growth (T-47D breast) | growth (BT-549 breast) | growth (MDA-MB-435 melanoma) | growth (SW-620 colon) | growth (MCF7 breast) | growth (HCT-116 colon) | growth (HCC-2998 colon) | growth (KM12 colon)
1 | COc1cc2c(cc1-c1c(C)noc1C)ncc1nc(C3CCCCC3)n([C@H](C)COC(F)F)c12 | 32.8% | 58.7% | 34.1% | 58.7% | 18.3% | 28.4% | 43.7% | 46.3%
2 | CCN1CCN(c2nc(NCCNc3ccnc4cc(Cl)ccc34)c3ccccc3n2)CC1 | -10.8% (active) | 51.8% | -66.2% (active) | 1.44% (active) | 18.6% | 1.44% (active) | 35.8% | 7.58% (active)
3 | Cn1cc(-c2nonc2-c2c[nH]c3ccccc23)c2cccnc21 | 27% | 58.6% | -22.6% (active) | 14.1% | 19.4% | 24.3% | 69.9% | 20.1%
4 | O=C1CC[C@H](c2ccc(O)c3c2C(=O)[C@@H]2O[C@@H]2C3=O)c2cccc(O)c21 | -26.1% (active) | 86.8% | 47.3% | -41.3% (active) | -31.5% (active) | 5.4% (active) | 101% | 85.1%
5 | Cc1ccc(/C=C2\SC(=S)N(CC(=O)NCCCN3CCOCC3)C2=O)cc1 | 90.4% | 102% | 99.4% | 103% | 91.5% | 100% | 102% | 105%
6 | C=C(C)C1CC(O)C2(C)CCCC3C2C1CC(C)C3(C)CC/C(C)=C/C(O)C1CCC(=O)c2c(OC)cc(OC)cc21 (configuration not stated) | 37.2% | 60.4% | 41.7% | 47.1% | 30.1% | 28.5% | 76.9% | 40.9%
7 | O=C1c2cc3c(cc2-c2c1c1ccc(F)cc1c(=O)n2C[C@H](O)[C@@H](O)[C@H](O)CO)OCO3 | -4.06% (active) | -21.3% (active) | -76.2% (active) | 7.68% (active) | 4.18% (active) | 9.8% (active) | -8.31% (active) | 7.39% (active)
8 | COc1ccc(-n2nc(C)c3c(Nc4ccc(NC(=O)Nc5c(Cl)cccc5Cl)cc4)ncnc32)cc1 | 40% | 57.9% | 49.1% | 48.6% | 58.5% | 25% | 51% | 18%
9 | CSc1ccc(-c2ccccc(=O)c2O)cc1 | 27% | 29.7% | 23.5% | 29.2% | 15.8% | 20% | 44% | 23.1%
10 | Cc1cc(N2CCOCC2)nc(N[C@@H]2CCC[C@H](Nc3ccnc4cc(Cl)ccc34)C2)n1 | -56.6% (active) | 26% | -83% (active) | -1.97% (active) | 5.31% (active) | -6.15% (active) | 11.2% | 20.6%
11 | Cn1c(NCCc2ccc(O)c(O)c2)nc2c1c(=O)n(Cc1ccc(Br)cc1)c(=O)n2C | 53.3% | 73% | 79% | 81.4% | 80% | 67.4% | 94% | 76%
12 | Clc1ccc2c(NCCNc3nc(N4CCOCC4)nc4ccccc34)ccnc2c1 | -15% (active) | 93.5% | -8.79% (active) | 11.2% | 38.8% | -7.53% (active) | 32.3% | 13.3%
13 | N#CCCN=Nc1c(O)[nH]c2ccc([N+](=O)[O-])cc12 | 93.1% | 107% | 111% | 99.9% | 86.8% | 96.5% | 111% | 101%
14 | CCCCCCN(CCCCCC)CCC(O)c1ccc2ccccc2c1 (configuration not stated) | 34.4% | 74.7% | 68.3% | 48.2% | 26.6% | 24.3% | 44.6% | 56.2%
15 | O=C1/C(=C/C(Cl)=C/c2ccccc2)SC(=S)N1CCc1ccc(O)cc1 | -34.4% (active) | 11.6% | -30.7% (active) | 4.79% (active) | 26.4% | -62.3% (active) | -68.1% (active) | -31.6% (active)
16 | COc1cc2c(cc1-c1c(C)noc1C)ncc1nc(C3CCOCC3)n([C@H](C)COC(F)F)c12 | 46% | 68.8% | 40.6% | 59% | 19.2% | 40.4% | 47.7% | 47%
17 | COc1cc(/C=C/C(=O)c2cccnc2Nc2ccc(F)cc2)cc(OC)c1OC | 61.4% | 39.5% | 28.4% | 21.6% | 8.82% (active) | 13.9% | 21.7% | 24.6%
18 | Cc1nn(-c2ccc(F)cc2)c2ncnc(Nc3ccc(NC(=O)Nc4ccc(Cl)c(C(F)(F)F)c4)cc3)c12 | 2.53% (active) | 57.9% | 40.1% | 19.9% | 12.8% | 32.1% | 22.2% | 14.7%
19 | C[n+]1ccccc1/C=C/c1ccc2cccc(O)c2n1 | 97.6% | 97.6% | 114% | 52.1% | 97.3% | 97% | 95.2% | 41.1%
20 | CSc1nc(NCc2ccccc2)c(C#N)c(-c2cccc([N+](=O)[O-])c2)n1 | 82.8% | 95.8% | 99.4% | 96.5% | 91.8% | 87.1% | 107% | 98.2%
21 | O=S(=O)(Nc1ccc(Cl)c(F)c1)c1ccc(-c2cnc(C3CC3)o2)cc1 | 27.8% | 27.5% | 3.28% (active) | 17.9% | 13% | 23.1% | 41.5% | 38.4%
22 | NNCCc1ccc(NC(=O)CCCc2ccc(/C=C/C(=O)NO)cc2)cc1 | -5.44% (active) | 44.9% | 66% | 43.3% | 30.8% | 35.3% | 95.5% | 57.1%
23 | CC(=O)Nc1ccc(-n2c(O)c(/C=N/NC(=O)Cc3ccccc3Nc3c(Cl)cccc3Cl)sc2=S)cc1 | 80.6% | 104% | 109% | 96.5% | 92.3% | 95.3% | 106% | 105%
24 | O=c1cc(/C(=C2/C=CC=N2)c2ccc[nH]2)c2cc(Cl)ccc2o1 | 32% | 52.1% | 9.82% (active) | 34.8% | 70.9% | 44.2% | 89.7% | 38.9%
25 | Clc1ccc2c(NCCCNc3nc(-n4ccnc4)nc4ccccc34)ccnc2c1 | 70.3% | 82.8% | 92.6% | 89.8% | 76.5% | 88.3% | 106% | 88.5%
26 | O=c1cc(CSc2nnc(SCc3cc(=O)oc4c3ccc3ccccc34)o2)c2ccc3ccccc3c2o1 | 78.6% | 107% | 112% | 98.1% | 93.7% | 104% | 101% | 98.2%
27 | CN(C)S(=O)(=O)c1ccc(S(=O)(=O)Nc2cccc(Cl)c2N2CCCCC2)cc1 | 67.4% | 88.4% | 92.3% | 97.1% | 84.1% | 61.6% | 94.5% | 94.5%
28 | CC(=O)NCC1c2c(n(C)c3c(Cl)c(Cl)ccc23)C(=O)NC1(C)C (configuration not stated) | 98.5% | 102% | 96.4% | 113% | 92.1% | 94.8% | 93% | 118%
29 | C=CC(=O)Nc1cccc(Nc2nc(SC)nc(-c3cccc([N+](=O)[O-])c3)c2C#N)c1 | 42.7% | 58.4% | 53% | 31.6% | 28.5% | 19.8% | 48.2% | 90.5%
